From PubChem BioAssay
Fluorescein fluor: compound autofluorescence in fluorescein spectral region. max fluorescein-equivalent concentration, M. Compound autofluorescence, 480/540 nm, fluorescein-equivalent; hits give high values. AID 593. 59,000 tested, 0.91% active; in the data active means max fluorescein-equivalent concentration above about 10 nM; inconclusive means between about 1.1 nM and that limit
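Tris 100 mM pH 8.0; 15 min RT; CCD read, ex 480/em 540 nm. Output: fluorescein-equivalent concentration per compound concentration, from six-point dye series on each plate.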
A647 autofl: compound autofluorescence in A647 spectral region; max dye-equivalent concentration, M; Compound fluorescence, A647 channel (570/671 nm), Tris buffer; 59,000 tested, under 10 active; AID 592
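Each compound's intrinsic fluorescence at 570 nm excitation and 671 nm emission is measured across its concentration series in 100 mM Tris, pH 8.0, after 15 min at room temperature, and reported relative to an A647 curve.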
Resorufin autofl: compounds fluorescent in resorufin spectral region | Compound fluorescence, resorufin region 547/598 nm, buffer; hits give high values | max dye-equivalent concentration, M | 59,000 tested, 0.04% active | AID 588
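Read-out: intrinsic compound fluorescence at ex 547/em 598 nm after 15 min at RT in pH 8.0 Tris (100 mM). Values expressed as resorufin-equivalent concentration from per-plate standard series.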
A488 autofl: compound fluoresces in the A488 spectral region; AID 591; 59,000 tested, 0.1% active; compound autofluorescence, A488 spectral region, dye equivalency; Compound Type: qHTS ECL - MLSMR; max dye equivalency, M
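Spectroscopic profiling in the A488 region: compounds in pH 8.0 Tris (100 mM), 15 min RT, CCD imaging with 480 nm excitation and 540 nm emission; responses normalized against A488 dye standards.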
Rhodamine autofl: compound autofluorescence in rhodamine spectral region | max dye-equivalent concentration, M | 59,000 tested, 0.05% active | Rhodamine-region fluorescence, 547/598 nm, Tris buffer; hits give high values; in the data active means max dye-equivalent concentration above about 11 nM; inconclusive means between about 1.1 nM and that limit
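Compound fluorescence in 100 mM Tris, pH 8.0, read after 15 min at room temperature with 547 nm excitation and 598 nm emission. Output is dye-equivalent concentration from an on-plate rhodamine standard series.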
TexasRed autofl: compounds fluorescent in Texas Red spectral region; Compound fluorescence, Texas Red channel, 547/618 nm; hits give high values; max dye-equivalent concentration, M; 59,000 tested, 0.06% active; AID 587; in the data active means max dye-equivalent concentration above about 10 nM; inconclusive means between about 1.1 nM and that limit
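Fluorescence at ex 547/em 618 nm, normalized against an on-plate Texas Red standard series to give dye-equivalent concentration per compound concentration. Buffer 100 mM Tris, pH 8.0; 15 min RT incubation before CCD imaging.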
A number is an active result; 0 = inactive; ? = inconclusive; ! = not confirmed by another sample. An excerpt weighted towards active compounds, which were near 0.9% of everything screened. Unless noted, how the calls were made is not given here.

SMILES | Fluorescein fluor | A647 autofl | Resorufin autofl | A488 autofl | Rhodamine autofl | TexasRed autofl
CC(C)[C@]1(NC(=O)[C@H]2C=C3c4cccc5[nH]cc(c45)C[C@H]3N(C)C2)O[C@@]2(O)[C@H]3CCCN3C(=O)[C@H](Cc3ccccc3)N2C1=O | ? | 0 | 0 | 0 | 0 | 0
COc1ccc(Cn2c(O)c(C=NCCCn3ccnc3)c(=O)[nH]c2=O)cc1 | 0 | 0 | 0 | 0 | 0 | 0
O=C(Cn1ncc2c3ccccc3n(Cc3cccc(Cl)c3)c2c1=O)N1CCC2(CC1)OCCO2 | 2.5e-08M | 0 | 0 | ? | 0 | ?
N#CC(C#N)=Cc1cc(O)c(O)c(O)c1 | 4.4e-08M | 0 | 0 | ? | 0 | 0
CC[C@H](CO)NC(=O)[C@H]1C=C2c3cccc4[nH]cc(c34)C[C@H]2N(C)C1 | ? | 0 | 0 | 0 | 0 | 0
O=C(O)c1ccccc1-c1c2cc(Br)c(=O)cc-2oc2[c]([Hg])c(O)c(Br)cc12 | 1.7e-05M | 0 | 2.9e-07M | 7.8e-07M | 3.8e-07M | 1.5e-08M
CN1C[C@H](CO)C=C2c3cccc4[nH]cc(c34)C[C@H]21 | 1.5e-08M | 0 | 0 | 0 | 0 | 0
CCN(CC)C(=O)N[C@@H]1C[C@H]2c3cccc4[nH]cc(c34)C[C@@H]2N(C)C1 | ? | 0 | 0 | 0 | 0 | 0
CC[C@H](CO)NC(=O)[C@@H]1C=C2c3cccc4[nH]cc(c34)C[C@@H]2N(C)C1 | 2.7e-08M | 0 | 0 | 0 | 0 | 0
N#C/C(=C\c1ccc(O)c(O)c1)C(N)=S | 2.5e-08M | 0 | 0 | 0 | 0 | ?
CCNC(=O)[C@@H]1O[C@@H](n2cnc3c(N)ncnc32)[C@@H](O)[C@H]1O | ? | 0 | 0 | 0 | 0 | 0
CC1=C[C@@H]2c3cccc4[nH]cc(c34)C[C@H]2N(C)C1 | 5.9e-08M | 0 | 0 | ? | 0 | 0
CC(C)[C@H]1C(=O)N2CCC[C@H]2[C@]2(O)O[C@](NC(=O)[C@@H]3C=C4c5cccc6[nH]cc(c56)C[C@H]4N(C)C3)(C(C)C)C(=O)N12 | 5.3e-08M | 0 | 0 | ? | 0 | 0
COc1ccc2c3c([nH]c2c1)C(C)=NCC3 | ? | 0 | 0 | 0 | 0 | 0
CC(C)[C@@]1(NC(=O)[C@@H]2C=C3c4cccc5[nH]cc(c45)C[C@H]3N(C)C2)O[C@@]2(O)[C@@H]3CCCN3C(=O)[C@H](Cc3ccccc3)N2C1=O | 3.8e-08M | 0 | 0 | ? | 0 | 0
Nc1nc(N)c(N=Nc2ccc([As](=O)(O)O)cc2)c(=O)[nH]1 | ? | 0 | 0 | 0 | 0 | 0
COc1cc2c3cc1Oc1c(O)c(OC)cc4c1[C@@H](Cc1ccc(cc1)Oc1cc(ccc1O)C[C@H]3N(C)CC2)N(C)CC4 | ? | 0 | 0 | 0 | 0 | 0
C[C@@]12CC[C@H]3[C@@H](CC[C@@H]4C[C@H](O)CC[C@]43C)[C@H]1CC[C@H]2O | ? | 0 | 0 | 0 | 0 | 0
CCc1c(C(=O)OC)ncc2[nH]c3cc(OC)c(OC)cc3c12 | 0 | 0 | 0 | 0 | 0 | 0
CC(C)[C@@]1(NC(=O)[C@@H]2C[C@@H]3c4cccc5[nH]cc(c45)C[C@H]3N(C)C2)O[C@@]2(O)[C@@H]3CCCN3C(=O)[C@H](Cc3ccccc3)N2C1=O | ? | 0 | 0 | 0 | 0 | 0
CC[C@]1(OC(=O)CN)C(=O)OCc2c1cc1n(c2=O)Cc2cc3ccccc3nc2-1 | ? | 0 | 0 | 0 | 0 | 0
CC1=NCCc2c1[nH]c1cc(O)ccc21 | 2.1e-07M | 0 | 0 | 4.5e-07M! | ? | 0
CN1C[C@@H](CNC(=O)OCc2ccccc2)C[C@H]2c3cccc4c3c(cn4C)C[C@@H]21 | 3.9e-08M | 0 | 0 | ? | 0 | 0
CC(C)[C@H]1C(=O)N2CCC[C@@H]2[C@]2(O)O[C@@](NC(=O)[C@H]3C=C4c5cccc6[nH]cc(c56)C[C@H]4N(C)C3)(C(C)C)C(=O)N12 | 2.7e-08M | 0 | 0 | 0 | 0 | 0
